The structures appear in SMILES notation. Active and inactive are the calls of the source.

This note sets out measurements from PubChem BioAssay.

Assay [1] is described as follows: small molecules captured by biotinylated probe aFSTL3 – biochemical, small-molecule microarray, fluorescence 635/667, stem cell growth factor project, primary screen (AID 1064).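 Further: measures binding of the biotinylated anti-FSTL3 antibody to printed compounds.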 The settings on record: higher = more signal.
A short description of assay [2]: binders from COS7 lysate, DM2A8 probe, primary screen, torsin A project, cell lysate, small-molecule microarray, fluorescence 635/667 (AID 1065). Conditions: higher = more signal, COS7 lysate expressing mutant human TOR1A.
Assay [3] can be described thus: small molecules captured by biotinylated probe aFGF2 – biochemical, small-molecule microarray, fluorescence 635/667, stem cell growth factor project, primary screen (AID 1067).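 Further: measures binding of biotinylated aFGF2 protein to printed compounds on slides; z-score merges feature fluorescence and signal-to-noise across triplicate slides.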 Conditions: higher = more signal.
Assay [4] in a line: small molecules captured by biotinylated probe aFGF10 – biochemical, small-molecule microarray, fluorescence 635/667, stem cell growth factor project, primary screen (AID 1071).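 Further: score merges 667 nm spot intensity and signal to noise from triplicate slides.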 Conditions: higher = more signal.
Assay [5] concerns the target Neurogenic locus notch homolog protein 2 (Homo sapiens) (UniProt Q04721). Kind of assay: small molecules binding Notch2 protein – biochemical, small-molecule microarray, 635 nm fluorescence, stem cell growth factors, primary screen (AID 1073). Conditions: higher = more signal.
Assay [6] concerns the target Pro-neuregulin-1, membrane-bound isoform (Homo sapiens) (UniProt Q02297). Kind of assay: small molecules binding neuregulin-1 protein – biochemical, small-molecule microarray, fluorescence 635/667, psychiatric disease protein project, primary screen (AID 1075).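 Further: score combines 667 nm spot fluorescence with signal to noise.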 The settings on record: NRG1 binding, 635 nm fluorescence, higher = more signal.
Assay [7] concerns Neuregulin-1 EGF-like domain. Kind of assay: small molecules binding NRG1 EGF domain – biochemical, small-molecule microarray, 635 nm fluorescence, primary screen (AID 1081).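 Further: binding of the protein to compounds printed on small-molecule microarray slides.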 The settings on record: higher = more signal.
A short description of assay [8]: FRG1 expression reporter modulators in myotubes – cell-based, C2C12 myotubes, firefly/Renilla luciferase, luminescence, FRG1 inhibition for FSHD, primary screen (AID 1084). The settings on record: FRG1 promoter luciferase, higher = more signal, called active from +8 up or from −8 down.
Assay [9] can be described thus: small molecules captured by biotinylated probe aFST – biochemical, small-molecule microarray, fluorescence 635/667, stem cell growth factor project, primary screen (AID 1086).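 Further: score merges 667 nm fluorescence with signal-to-noise of each printed compound spot.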 The settings on record: higher = more signal.
Assay [10] in a line: binders of probe aHhip on microarray, primary screen, stem cell growth factor project, biochemical, small-molecule microarray, fluorescence 635/667 (AID 1087).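 Further: score merges spot fluorescence at 667nm with spot signal to noise ratio.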 Conditions: higher = more signal.
For assay [11], the system named is PRMT1 (protein arginine N-methyltransferase 1). Briefly: small molecules binding arginine methyltransferase PRMT1 – biochemical, small-molecule microarray, 635 nm fluorescence, primary screen (AID 1088).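 Further: binding of Prmt1 protein to compounds spotted on small-molecule microarray slides.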 Conditions: higher = more signal.
Assay [12] is described as follows: growth effects on S. cerevisiae YJM789 – YJM789 clinical isolate, OD600, 24 h, basal, primary screen (AID 1089).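 Further: growth of clinical yeast isolate S. cerevisiae YJM 789 seeded 1000 cells per well; test concentration not given here.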 Conditions: higher = more signal, called active from +8 up or from −8 down.
The nature of assay [13]: S. pombe growth modifiers, basal conditions – strain 972, OD600, 24 h, no modulator, primary screen (AID 1090).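 Further: basal condition with compound alone and no growth modifier present; test concentration not given here.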 Conditions: S. pombe 972 growth, higher = more signal, called active from +8 up or from −8 down.
Assay [14] in a line: budding yeast growth modifiers under rapamycin – strain BY4716, OD600, 96 h, primary screen (AID 1091). Further: test concentration not given here. The settings on record: S. cerevisiae BY4716 + rapamycin, higher = more signal, called active from +8 up or from −8 down.
Assay [15] addresses Torsin-1A-interacting protein 2 (Homo sapiens) (UniProt Q8NFQ8). Briefly: small molecules binding lysate-expressed LULL1 – cell lysate, human LULL1 lysate, 635/667 nm fluorescence, primary screen (AID 1092).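 Further: probe is lysate of COS7 cells overexpressing human LULL1; score merges per-feature 667 nm fluorescence with signal-to-noise.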 The settings on record: small-molecule microarray, hLULL1 lysate binding, 635 nm fluorescence; higher = more signal.
The nature of assay [16]: optical density change of DRC41 E. coli – strain DRC41, OD650, 24 h, E. coli filamentation project, primary screen (AID 1093).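 Further: MC1000 strain lacking acrAB efflux and sulA so SOS filamentation is blocked; test concentration not given here.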 The settings on record: E. coli DRC41 growth, higher = more signal, called active from +8 up or from −8 down.
Assay [17] is described as follows: probe aLefty2 binding to arrayed compounds – biochemical, biotinylated probe, 635/667 nm fluorescence, primary screen (AID 1094).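 Further: score merges spot fluorescence near 667 nm with spot signal-to-noise ratio.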 Conditions: small-molecule microarray, higher = more signal.
Assay [18] has as its system Noggin (protein binding on small-molecule microarray). Kind of assay: small molecules binding Noggin protein – biochemical, 635/667 nm fluorescence, primary screen (AID 1095).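 Further: score merges 667 nm feature fluorescence with signal to noise over triplicate slides.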 Conditions: 635 nm fluorescence, higher = more signal.
The target in assay [19] is Neurogenic locus notch homolog protein 3 (Homo sapiens) (UniProt Q9UM47). Kind of assay: small molecules binding NOTCH3 protein – biochemical, 635/667 nm fluorescence, primary screen (AID 1096). The settings on record: small-molecule microarray, 635 nm fluorescence, higher = more signal.
Neurogenic locus notch homolog protein 3 (Homo sapiens), sequence (Q9UM47 whole entry, looked up): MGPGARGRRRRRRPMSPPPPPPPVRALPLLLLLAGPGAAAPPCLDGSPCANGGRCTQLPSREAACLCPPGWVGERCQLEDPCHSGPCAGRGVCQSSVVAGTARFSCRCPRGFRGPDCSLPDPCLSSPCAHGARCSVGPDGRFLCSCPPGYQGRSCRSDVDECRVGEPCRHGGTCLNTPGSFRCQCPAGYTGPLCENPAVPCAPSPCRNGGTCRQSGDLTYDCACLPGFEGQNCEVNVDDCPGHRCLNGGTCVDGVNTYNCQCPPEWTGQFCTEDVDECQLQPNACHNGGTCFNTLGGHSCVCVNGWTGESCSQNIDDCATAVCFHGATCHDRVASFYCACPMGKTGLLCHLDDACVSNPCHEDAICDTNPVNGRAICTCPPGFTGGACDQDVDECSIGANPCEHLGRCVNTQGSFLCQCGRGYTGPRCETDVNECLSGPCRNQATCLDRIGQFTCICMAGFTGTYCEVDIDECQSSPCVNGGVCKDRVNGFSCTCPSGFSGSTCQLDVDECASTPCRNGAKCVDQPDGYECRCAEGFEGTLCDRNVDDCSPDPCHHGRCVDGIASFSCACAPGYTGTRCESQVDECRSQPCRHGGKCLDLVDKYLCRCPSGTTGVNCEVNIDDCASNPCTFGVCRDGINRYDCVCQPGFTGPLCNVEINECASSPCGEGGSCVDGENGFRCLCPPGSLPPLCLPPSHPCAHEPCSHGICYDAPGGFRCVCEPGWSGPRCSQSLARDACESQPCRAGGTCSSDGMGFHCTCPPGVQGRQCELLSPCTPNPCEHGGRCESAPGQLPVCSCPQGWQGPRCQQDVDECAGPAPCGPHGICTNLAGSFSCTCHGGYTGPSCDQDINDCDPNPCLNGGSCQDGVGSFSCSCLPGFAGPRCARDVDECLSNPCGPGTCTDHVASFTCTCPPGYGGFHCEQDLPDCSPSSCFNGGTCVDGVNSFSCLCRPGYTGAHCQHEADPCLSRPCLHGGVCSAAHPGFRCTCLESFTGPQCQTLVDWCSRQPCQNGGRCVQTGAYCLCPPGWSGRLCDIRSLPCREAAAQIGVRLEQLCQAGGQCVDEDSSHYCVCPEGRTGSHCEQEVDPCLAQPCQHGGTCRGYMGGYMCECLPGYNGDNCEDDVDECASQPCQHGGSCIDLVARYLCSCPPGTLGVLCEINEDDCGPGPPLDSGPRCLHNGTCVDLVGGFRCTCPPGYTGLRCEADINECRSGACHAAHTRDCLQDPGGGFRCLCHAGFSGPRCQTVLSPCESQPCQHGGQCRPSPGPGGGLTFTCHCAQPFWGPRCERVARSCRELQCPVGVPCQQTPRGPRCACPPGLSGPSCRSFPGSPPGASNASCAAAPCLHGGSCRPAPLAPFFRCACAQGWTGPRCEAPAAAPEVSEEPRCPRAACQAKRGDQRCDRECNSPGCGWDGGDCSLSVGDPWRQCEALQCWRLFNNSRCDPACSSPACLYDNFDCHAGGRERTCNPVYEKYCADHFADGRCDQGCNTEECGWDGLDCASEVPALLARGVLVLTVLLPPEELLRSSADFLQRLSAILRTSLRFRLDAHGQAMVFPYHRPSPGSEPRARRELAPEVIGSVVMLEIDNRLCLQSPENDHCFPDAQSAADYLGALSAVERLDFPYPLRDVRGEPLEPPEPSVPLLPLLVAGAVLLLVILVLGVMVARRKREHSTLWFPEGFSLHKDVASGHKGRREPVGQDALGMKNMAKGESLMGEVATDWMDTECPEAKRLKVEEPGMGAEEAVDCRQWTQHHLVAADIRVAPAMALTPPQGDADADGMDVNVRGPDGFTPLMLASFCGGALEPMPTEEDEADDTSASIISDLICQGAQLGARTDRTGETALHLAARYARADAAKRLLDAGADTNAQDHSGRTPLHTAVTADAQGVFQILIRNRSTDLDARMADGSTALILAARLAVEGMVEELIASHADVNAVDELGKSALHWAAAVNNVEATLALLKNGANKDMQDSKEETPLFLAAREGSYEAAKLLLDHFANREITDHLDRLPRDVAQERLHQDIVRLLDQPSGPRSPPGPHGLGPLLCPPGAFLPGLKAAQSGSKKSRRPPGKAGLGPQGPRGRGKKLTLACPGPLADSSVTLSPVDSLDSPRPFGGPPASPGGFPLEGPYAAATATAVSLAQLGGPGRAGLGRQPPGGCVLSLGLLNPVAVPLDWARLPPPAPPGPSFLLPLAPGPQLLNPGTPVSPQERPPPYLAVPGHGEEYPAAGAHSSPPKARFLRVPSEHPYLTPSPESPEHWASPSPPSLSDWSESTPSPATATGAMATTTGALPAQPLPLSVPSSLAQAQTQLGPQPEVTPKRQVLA
Assay [20] is described as follows: probe aEGFR binding to arrayed compounds – biochemical, biotinylated probe, 635/667 nm fluorescence, primary screen (AID 1097).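 Further: probe is a biotinylated anti-EGFR antibody binding compounds printed on slides; score combines fluorescence near 667 nm and signal to noise of each spot.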 Conditions: small-molecule microarray, higher = more signal.

Pro-neuregulin-1, membrane-bound isoform (Homo sapiens), sequence (Q02297 whole entry, looked up, the tested form may be a part, canonical isoform): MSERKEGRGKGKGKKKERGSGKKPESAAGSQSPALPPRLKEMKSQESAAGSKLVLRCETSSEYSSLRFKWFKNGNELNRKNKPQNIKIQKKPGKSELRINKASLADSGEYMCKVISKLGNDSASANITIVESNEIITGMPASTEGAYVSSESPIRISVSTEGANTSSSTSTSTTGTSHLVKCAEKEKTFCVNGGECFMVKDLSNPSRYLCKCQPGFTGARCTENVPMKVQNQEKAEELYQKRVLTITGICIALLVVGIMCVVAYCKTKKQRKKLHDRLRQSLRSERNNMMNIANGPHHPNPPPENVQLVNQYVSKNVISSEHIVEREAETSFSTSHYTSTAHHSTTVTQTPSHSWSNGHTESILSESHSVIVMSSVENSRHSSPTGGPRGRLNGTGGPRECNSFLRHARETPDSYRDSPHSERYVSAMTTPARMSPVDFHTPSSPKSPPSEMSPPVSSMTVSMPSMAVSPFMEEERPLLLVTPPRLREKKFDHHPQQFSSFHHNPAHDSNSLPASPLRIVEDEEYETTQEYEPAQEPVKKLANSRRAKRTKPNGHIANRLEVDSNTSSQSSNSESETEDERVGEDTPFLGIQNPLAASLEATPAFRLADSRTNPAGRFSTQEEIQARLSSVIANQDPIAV
Torsin-1A-interacting protein 2 (Homo sapiens), sequence (Q8NFQ8 whole entry, looked up): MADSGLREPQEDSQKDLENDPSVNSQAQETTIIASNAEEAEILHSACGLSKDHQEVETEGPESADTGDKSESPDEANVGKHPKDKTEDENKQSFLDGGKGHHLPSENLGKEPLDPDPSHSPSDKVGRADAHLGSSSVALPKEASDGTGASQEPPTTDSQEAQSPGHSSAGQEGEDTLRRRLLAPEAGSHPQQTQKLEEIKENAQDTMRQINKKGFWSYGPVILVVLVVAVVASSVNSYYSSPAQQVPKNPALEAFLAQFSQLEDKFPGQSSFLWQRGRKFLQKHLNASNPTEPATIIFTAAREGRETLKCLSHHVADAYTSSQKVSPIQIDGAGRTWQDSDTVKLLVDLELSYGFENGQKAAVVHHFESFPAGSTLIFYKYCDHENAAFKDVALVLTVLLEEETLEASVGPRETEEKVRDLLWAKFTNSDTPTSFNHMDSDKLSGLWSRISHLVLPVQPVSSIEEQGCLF

In the case of `CC(C)NC(=O)[C@@H]1c2ccccc2C(=O)N(Cc2ccc(OC(F)(F)F)cc2)[C@H]1c1ccc(CO)cc1`, the composite z-score in assay [1] was 0.33; in [2] it was -0.0722; in [3], 0.242; in assay [4], 0.625; in assay [5], 1.05; in [6], 0.765. The composite z-score in assay [7] was 1; in [9], 1.35; in assay [10], 2.21; in [11], 1.54; in [15] it was 2.67; in assay [17], 0.734. The composite z-score turned out to be 0.756 in assay [18], 1.11 in assay [19] and 0.587 in assay [20]. Further, the z-score in [8] was -1.05 (inactive); in assay [12], 0.0263 (inactive); in [13], -1.24 (inactive); in assay [14], -1.51 (inactive); in [16], -1.48 (inactive).

With `NC(=O)N1C(=O)C2C(C1=O)C1C=C(CCCO)C2C(c2ccc(CN3CCCC3)cc2)N1Cc1cc2c(cc1Br)OCO2` (stereo not given), the composite z-score was 0.117 in assay [1]; 0.19 in assay [2]; -0.0909 in assay [3]; -0.0906 in assay [4]; -0.362 in assay [5]; -0.311 in assay [6]. Besides, the composite z-score in assay [7] is 0.626; in assay [9], -0.369; in assay [10] it was -0.476; in [11] it was 0.964; in [15], 0.835; in assay [17], -0.128. In addition, the composite z-score is 0.208 in [18], -0.788 in [19] and -0.211 in assay [20]. Also, the z-score was -0.905 (inactive) in [8]; -2.23 (inactive) in assay [12]; -0.251 (inactive) in [13]; -0.665 (inactive) in [14]; 0.181 (inactive) in assay [16].

For the molecule `COC(=O)[C@H](Cc1ccccc1)N1CC2=CCCC=C[C@@H]2[C@H]1[C@H](O)Cc1ccccc1`, the composite z-score in assay [1] was -0.22; in assay [2], 0.0803; in [3] it was -0.103; in [4], 0.311; in assay [5], -0.0146; in [6] it was 0.112. In addition, the composite z-score is 0.667 in [7]; 0.0599 in [9]; -0.0427 in assay [10]; 0.438 in assay [11]; 0.626 in [15]; -0.0632 in assay [17]. Also, the composite z-score in assay [18] was 1.15; in assay [19] it was 0.215; in [20], -0.111. The z-score in [8] is 0.569 (inactive); in [12], -1.09 (inactive); in assay [13], -2.01 (inactive); in assay [14] it was -0.172 (inactive); in [16] it was -0.496 (inactive).

Turning to `COc1ccc(C(=O)Nc2cccc(CN3C(=O)[C@@]4(O[C@@H](CC(=O)N5CCC[C@H]5CO)[C@H]([Si](C)(C)c5ccc(OC)cc5)[C@H]4C)c4ccccc43)c2)cc1`, the composite z-score in assay [1] is -0.226; in assay [2], 0.484; in assay [3], -0.0625; in assay [4] it was 0.0314; in assay [5], 0.518; in assay [6], 1.39. Besides, the composite z-score is 1.13 in assay [7]; -0.0084 in assay [9]; -0.261 in [10]; 1.55 in [11]; 0.983 in assay [15]; -0.102 in assay [17]. In addition, the composite z-score is 0.766 in [18], 0.957 in [19] and -0.118 in assay [20]. Besides, the z-score is -3.85 (inactive) in assay [8]; -0.624 (inactive) in assay [12]; 0.706 (inactive) in assay [13]; -1.2 (inactive) in assay [14]; -0.126 (inactive) in [16].

Consider `COC(=O)C(CC#Cc1ccc2c(c1)[C@]1(C(=O)N2)[C@H](C(=O)N2CCc3cc(OC)c(OC)cc3C2)[C@H]2C(=O)O[C@H](c3ccccc3)[C@H](c3ccccc3)N2[C@@H]1c1ccccc1OCCO)C(=O)OC`, for which the composite z-score was -0.385 in [1]; 1.03 in assay [2]; -0.0037 in assay [3]; 0.738 in [4]; 1.15 in [5]; 1.67 in [6]. In addition, the composite z-score in assay [7] is 1.25; in assay [9], 0.529; in assay [10], -0.0346; in assay [11], 1.54; in assay [15] it was 3.06; in assay [17], -0.0862. Further, the composite z-score is 1.36 in [18], 1.07 in assay [19] and 0.0457 in [20]. Further, the z-score is 1.31 (inactive) in assay [8]; 2.06 (inactive) in assay [12]; 1.54 (inactive) in assay [13]; 3.78 (inactive) in [14]; 0.49 (inactive) in assay [16].
